Several values for one entry are separate records, joined by “and”; a condition that tells them apart may be missing. Equal entries are not always repeated. Inconclusive results are not listed. Where a call stands in place of a potency, no number is given. Activity calls are given as the source filed them. Unless noted, calls come from the whole dose curve; as a rule, active = well fitted curve in the direction sought with a large enough effect; inconclusive = small, poorly fitted or top-dose-only effect, or another doubt; inactive = no such curve, though single readings can be large; an effect the other way counts as inactive or inconclusive.
Experiments:
[1] = qHTS Assay for Identification of Small Molecule Agonists for Hypoxia Response Element Signaling Pathway (AID 914; active = well fitted activation curve with a large enough effect in the signal ratio, with a control signal flat, not every such curve was filed as active; the % refers to the signal ratio; note: potency is the fitted concentration of half-maximal effect); conditions: ME-180 (cervical carcinoma) HRE-bla reporter, beta-lactamase ratio, CoCl2, 17 h; activation: stronger effect = higher value
How it was run: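 HRE-bla ME-180 cells with beta-lactamase reporter under hypoxia response element, compounds with EC50 CoCl2 for 17 hours at 37 C. CCF4 substrate, 460nm/530nm emission ratio gave %Activity; AC50 from titration series.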

[2] = target: ATP-dependent 6-phosphofructokinase (Trypanosoma brucei brucei) (UniProt O15648); assay: qHTS Assay to Find Inhibitors of T. brucei phosphofructokinase: hit validation (AID 492961);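 note: luminescence reports ADP formed as PFK phosphorylates fructose-6-phosphate with ATP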
ATP-dependent 6-phosphofructokinase (Trypanosoma brucei brucei), sequence (O15648 whole entry, looked up): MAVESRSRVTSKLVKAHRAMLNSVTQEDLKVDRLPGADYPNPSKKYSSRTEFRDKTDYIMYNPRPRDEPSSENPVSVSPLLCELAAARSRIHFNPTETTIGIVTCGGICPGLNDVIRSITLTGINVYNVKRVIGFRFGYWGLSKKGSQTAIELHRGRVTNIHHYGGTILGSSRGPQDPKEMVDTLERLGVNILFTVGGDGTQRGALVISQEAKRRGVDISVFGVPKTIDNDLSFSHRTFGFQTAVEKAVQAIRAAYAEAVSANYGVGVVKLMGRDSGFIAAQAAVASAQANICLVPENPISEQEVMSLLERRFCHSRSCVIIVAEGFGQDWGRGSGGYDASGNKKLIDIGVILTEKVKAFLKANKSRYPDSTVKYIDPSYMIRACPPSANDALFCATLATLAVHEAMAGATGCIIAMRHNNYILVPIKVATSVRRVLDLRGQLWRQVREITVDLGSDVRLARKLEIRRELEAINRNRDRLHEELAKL
How it was run: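 ADP-Glo luminescence read-out of ADP formed by 1.25 nM PFK from 0.1 mM ATP and 0.5 mM F6P (TEA pH 8.0, 45 min, RT). Compounds titrated; activity normalized to no-enzyme and full-enzyme controls.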

[3] = qHTS profiling for inhibitors of Plasmodium falciparum proliferation (AID 504749); note: nearly all actives have a fitted effect of over 60% in size; conditions: P. falciparum in erythrocytes, SYBR Green DNA, 72 h, at 28.7 µM (top of the series)
How it was run: (§1)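 Three-day growth assay of blood-stage parasites in erythrocytes (0.3% parasitemia, 2.5% hematocrit) at 37 C, 5% CO2, quantified by SYBR Green DNA staining after overnight detergent lysis.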

CP192 = assay: as above; conditions: P. falciparum in erythrocytes, SYBR Green DNA, 72 h; series mostly up to 28.7 µM
How it was run: as §1

CP194 = assay: as above; conditions: P. falciparum in erythrocytes, SYBR Green DNA, 72 h; series mostly up to 28.7 µM
How it was run: as §1

CP201 = assay: as above; conditions: P. falciparum in erythrocytes, SYBR Green DNA, 72 h; series mostly up to 28.7 µM
How it was run: as §1

CP203 = assay: as above; conditions: P. falciparum in erythrocytes, SYBR Green DNA, 72 h; series mostly up to 28.7 µM
How it was run: as §1

CP291 = assay: as above; conditions: P. falciparum in erythrocytes, SYBR Green DNA, 72 h; series mostly up to 28.7 µM
How it was run: as §1

W2 = assay: as above; conditions: P. falciparum in erythrocytes, SYBR Green DNA, 72 h; series mostly up to 28.7 µM
How it was run: as §1

[4] = target: Bile acid receptor (Homo sapiens) (UniProt Q96RI1); assay: qHTS assay for small molecule antagonists of farnesoid X receptor signaling (AID 588526; calls by dose curve)
Bile acid receptor (Homo sapiens), sequence (Q96RI1 whole entry, looked up): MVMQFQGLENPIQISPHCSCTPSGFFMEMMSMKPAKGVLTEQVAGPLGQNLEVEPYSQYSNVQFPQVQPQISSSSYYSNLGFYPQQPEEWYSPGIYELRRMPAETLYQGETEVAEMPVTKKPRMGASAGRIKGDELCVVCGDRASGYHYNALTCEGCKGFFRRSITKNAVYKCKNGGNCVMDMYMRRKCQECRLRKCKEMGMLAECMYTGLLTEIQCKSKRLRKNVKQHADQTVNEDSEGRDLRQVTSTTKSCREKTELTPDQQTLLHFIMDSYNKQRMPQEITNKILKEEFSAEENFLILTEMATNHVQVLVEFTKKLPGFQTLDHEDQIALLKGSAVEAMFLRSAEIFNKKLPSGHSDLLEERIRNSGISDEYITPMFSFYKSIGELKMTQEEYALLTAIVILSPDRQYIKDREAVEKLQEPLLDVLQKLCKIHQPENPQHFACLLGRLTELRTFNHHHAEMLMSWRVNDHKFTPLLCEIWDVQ
How it was run: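 Beta-lactamase reporter antagonist mode: HEK293T FXR-UAS-bla cells, titrated compound, CDCA stimulation, 16 h 37 C, CCF4 dye 2 h RT. Data normalized to CDCA 50 uM and DMSO; Hill-fit IC50.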

[5] = qHTS assay for small molecule antagonists of peroxisome proliferator-activated receptor delta signaling (AID 588535; active = well fitted inhibition curve with a large enough effect in the signal ratio, with a control signal flat, not every such curve was filed as active; the % refers to the signal ratio;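 for max response: cells co-treated with a PPAR-delta agonist as stimulator during compound exposure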); conditions: HEK293T PPARd-UAS-bla, beta-lactamase FRET ratio, 18 h; 460 nm channel
How it was run: (§2)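 Cell-based beta-lactamase assay in antagonist mode: 4000 HEK293T PPAR-delta-UAS-bla cells per well, 5 hr preincubation then 18 hr compound incubation at 37 C. IC50 obtained by Hill equation fitting.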

[6] = target: Peroxisome proliferator-activated receptor delta (Homo sapiens) (UniProt Q03181); assay: as above
Peroxisome proliferator-activated receptor delta (Homo sapiens), sequence (Q03181 whole entry, looked up): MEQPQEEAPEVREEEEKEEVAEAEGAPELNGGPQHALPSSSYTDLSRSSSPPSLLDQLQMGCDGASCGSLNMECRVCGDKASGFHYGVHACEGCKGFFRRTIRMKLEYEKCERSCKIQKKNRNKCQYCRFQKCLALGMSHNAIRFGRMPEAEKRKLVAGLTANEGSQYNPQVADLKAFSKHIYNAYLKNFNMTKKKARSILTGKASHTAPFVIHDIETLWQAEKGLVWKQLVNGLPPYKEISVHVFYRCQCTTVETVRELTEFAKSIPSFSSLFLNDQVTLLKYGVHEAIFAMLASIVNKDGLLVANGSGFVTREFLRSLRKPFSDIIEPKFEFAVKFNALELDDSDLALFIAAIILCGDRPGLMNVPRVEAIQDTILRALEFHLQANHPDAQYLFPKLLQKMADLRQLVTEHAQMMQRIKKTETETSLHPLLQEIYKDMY
How it was run: as §2

[7] = qHTS assay for cell viability of the p53RE-bla HCT-116 cell line (AID 743292); note: nearly all actives have a fitted effect of over 55% in size
How it was run: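 CellSensor p53RE-bla HCT-116 cells (4,000/well) pre-incubated 5 h at 37 C, then exposed to compounds in DMSO for 16 h at 37 C. Viability read as ATP content by CellTiter-Glo luminescence after 30 min at room temperature.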

[8] = Cell Viability - HepG2 (AID 433; calls by dose curve;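 note: potency is the fitted concentration of half-maximal effect; potency for ATP loss meaning cytotoxicity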); conditions: qHTS
How it was run: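 Cytotoxicity read as ATP loss (CellTiter-Glo luminescence) after 40 hr compound exposure of HepG2, 1500 cells/well, 37 °C. AC50 by Hill equation; 0% set by DMSO, 100% inhibition by 100 uM tamoxifen.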

[9] = Cell Viability - N2a (AID 540); conditions: N2a mouse neuroblastoma cell viability; activity change, negative = cytotoxicity: at 92.2 µM (top of the series); note: nearly all actives have a fitted effect of over 45% in size
How it was run: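 Mouse neuroblastoma N2a cells (1500/well) were preincubated 5 hr at 37 °C, then exposed to compounds for 40 hr at 37 °C in complete medium. Viability was read as intracellular ATP by CellTiter-Glo luminescence; AC50 from Hill fits.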

[10] = Cell Viability - LYMP2-007 (AID 979);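 note: cells exposed to compound for 24 h before reading; nearly all actives have a fitted effect of over 60% in size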
How it was run: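 Human lymphoblastoid cells (2500/well) were plated in complete medium, incubated 5 hr at 37 C, then exposed to compounds for 24 hr at 37 C. Intracellular ATP was read by CellTiter-Glo luminescence after 30 min at room temperature; AC50 from Hill fits.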

[11] = Cell Viability - LYMP2-008 (AID 980); note: nearly all actives have a fitted effect of over 60% in size
How it was run: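 Human lymphoblastoid cells (2500/well) were plated, held 5 hr at 37 C, then exposed to compounds for 24 hr at 37 C in complete medium. Intracellular ATP was read by CellTiter-Glo luminescence; AC50 from Hill-fitted concentration-response.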

[12] = qHTS assay to identify small molecules that stimulate interleukin-8 (IL-8) secretion (AID 651758; active = well fitted activation curve with a large enough effect in the signal ratio; the % refers to the signal ratio; note: potency is the fitted concentration of half-maximal effect)
How it was run: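 Secreted IL-8 measured by TR-FRET sandwich (cryptate and XL665 antibodies) from THP-1 cells exposed to compound overnight (16 hrs, 37 C).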

[13] = target: Tumor necrosis factor (Homo sapiens) (UniProt P01375); assay: qHTS assay to identify small molecules that stimulate Tumor Necrosis Factor-alpha (TNF-alpha) secretion (AID 651757; active = well fitted curve in the direction sought with a large enough effect in the signal ratio; the % refers to the signal ratio)
Tumor necrosis factor (Homo sapiens), sequence (P01375 whole entry, looked up): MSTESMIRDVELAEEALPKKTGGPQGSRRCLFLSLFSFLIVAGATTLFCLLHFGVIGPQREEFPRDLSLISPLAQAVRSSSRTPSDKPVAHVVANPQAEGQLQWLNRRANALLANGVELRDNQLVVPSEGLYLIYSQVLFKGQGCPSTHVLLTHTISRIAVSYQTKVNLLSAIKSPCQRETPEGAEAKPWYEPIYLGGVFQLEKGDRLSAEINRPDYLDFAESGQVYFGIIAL
How it was run: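 THP-1 cells were exposed to compounds for 17 hrs at 37 C, after which secreted TNF-alpha was measured by homogeneous HTRF (TR-FRET) using cryptate- and XL665-labeled anti-TNF-alpha antibodies, read after 3 hr at room temperature.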

[14] = Cell Viability - LYMP1-002 - Assay at 40 hr (AID 994); note: nearly all actives have a fitted effect of over 60% in size
How it was run: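 Human lymphoblastoid cells, 2500/well in complete medium, were preincubated 5 hr at 37 C, then exposed to compounds for 40 hr at 37 C. Intracellular ATP was read by CellTiter-Glo luminescence after 30 min at room temperature; AC50 from Hill-equation fits.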

## COc1ccc(-c2nc3cnc(N4CCOCC4)nc3n(-c3ccc(OC)cc3)c2=O)cc1
[1]
  Potency: 3.16 µM (active)

## CC(=O)OC1CC2CCC1(C)C2(C)C (configuration not stated)
[2]
  outcome: inactive
[3]; parasite line A
  activity, negative = inhibition: 6.76% (inactive)
[3]; parasite line B
  activity, negative = inhibition: 13.6% (inactive)
CP192
  Potency: inactive
CP194
  Potency: inactive
CP201
  Potency: inactive
CP203
  Potency: inactive
CP291
  Potency: inactive
W2
  Potency: inactive

## COc1cccc(-c2ccc3ncnc(NCc4cnc(C)cn4)c3c2)c1
[1]
  activation: -8.99% (inactive)

## COc1cccc(Nc2ncc3ncc(=O)n(Cc4ccc(F)cc4)c3n2)c1
[1]
  activation: -20.2% (inactive)

## CCNc1ncc2nc(-c3ccc(OC)cc3)c(=O)n(C)c2n1
[1]
  Potency: 3.98 µM (active)

## C=CC(C)(CCC=C(C)C)OC(C)=O (configuration not stated)
[4]
  outcome: inactive
[5]
  max response: -1.31%
[6]
  Potency: inactive
[7]
  Potency: inactive

## COc1ccc(/C=C/c2cc(OC)cc(=O)o2)cc1
[8]
  Potency: > 92 µM (inactive)
[9]
  activity change, negative = cytotoxicity: -11.5% (inactive)
[10]
  Potency: inactive
[11]
  Potency: inactive
[4]
  outcome: inactive
[12]
  Potency: 66.8 µM (active)

## CCCCCCCCCCCCCC(=O)O
[8]
  Potency: > 92 µM (inactive)
[4]
  outcome: inactive
[13]
  outcome: inactive

## C=C(C)C1CC=C(C)C(O)C1 (configuration not stated)
[11]
  Potency: inactive
[14]
  Potency: inactive
[13]
  outcome: inactive

## C=CCc1ccc(OC)c(OC)c1
[4]
  outcome: inactive
[5]
  max response: 10.2% and -6.71%
[6]
  Potency: inactive
[13]
  outcome: inactive
[12]
  Potency: inactive
[7]
  Potency: inactive

## C=CC(=C)CCC=C(C)C
[14]
  Potency: inactive
[5]
  max response: -12.1%
[6]
  Potency: inactive
[13]
  outcome: inactive
[12]
  Potency: inactive

## COc1cc(/C=C/c2ccccc2)oc(=O)c1
[11]
  Potency: inactive
[14]
  Potency: inactive
[5]
  max response: -19.2%
[6]
  Potency: inactive
[7]
  Potency: inactive

## O=C(O)c1ccccc1
[8]
  Potency: > 92 µM (inactive)
[9]
  activity change, negative = cytotoxicity: 6.89% (inactive)
[10]
  Potency: inactive
[14]
  Potency: inactive
[13]
  outcome: inactive

## CC1=C2[C@H](/C=C(\C)C(=O)O)CC[C@@H](C)[C@H]2CC1
[4]
  outcome: inactive
[13]
  outcome: inactive

— PubChem BioAssay (NCATS)
